In ChEMBL document CHEMBL1961873, “Compounds: GSK PKIS; Assays: Nanosyn kinase panel” (2012):

Legend:
[1] = target: T1, 3-phosphoinositide-dependent protein kinase 1 (Homo sapiens) (UniProt O15530); details: at 0.1 µM;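 also: values are mean inhibition of PDK1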
T1 sequence (whole entry): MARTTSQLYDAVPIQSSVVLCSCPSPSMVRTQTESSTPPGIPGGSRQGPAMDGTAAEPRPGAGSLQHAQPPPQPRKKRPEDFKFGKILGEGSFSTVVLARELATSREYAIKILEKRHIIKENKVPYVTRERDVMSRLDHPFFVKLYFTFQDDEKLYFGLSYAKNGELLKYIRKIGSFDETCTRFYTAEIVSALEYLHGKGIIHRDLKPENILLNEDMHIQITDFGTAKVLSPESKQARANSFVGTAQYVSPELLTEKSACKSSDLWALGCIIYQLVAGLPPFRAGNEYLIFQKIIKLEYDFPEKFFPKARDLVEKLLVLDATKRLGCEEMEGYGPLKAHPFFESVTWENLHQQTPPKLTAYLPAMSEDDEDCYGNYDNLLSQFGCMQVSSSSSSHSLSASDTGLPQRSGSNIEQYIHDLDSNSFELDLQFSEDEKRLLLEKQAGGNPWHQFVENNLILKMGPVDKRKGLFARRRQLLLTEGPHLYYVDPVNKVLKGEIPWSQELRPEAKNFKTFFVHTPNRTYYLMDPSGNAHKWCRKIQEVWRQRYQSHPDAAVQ

[2] = target: cAMP-dependent protein kinase catalytic subunit alpha (Homo sapiens) (UniProt P17612); details: at 0.1 µM
[3] = target: cAMP-dependent protein kinase catalytic subunit alpha (Homo sapiens) (UniProt P17612); details: at 1 µM
[4] = target: Protein kinase C alpha type (Homo sapiens) (UniProt P17252); details: at 0.1 µM
[5] = target: Protein kinase C alpha type (Homo sapiens) (UniProt P17252); details: at 1 µM
[6] = target: Protein kinase C beta type (Homo sapiens) (UniProt P05771); details: at 0.1 µM
Sequence of Protein kinase C beta type (Homo sapiens) (P05771 2-671 limits assumed): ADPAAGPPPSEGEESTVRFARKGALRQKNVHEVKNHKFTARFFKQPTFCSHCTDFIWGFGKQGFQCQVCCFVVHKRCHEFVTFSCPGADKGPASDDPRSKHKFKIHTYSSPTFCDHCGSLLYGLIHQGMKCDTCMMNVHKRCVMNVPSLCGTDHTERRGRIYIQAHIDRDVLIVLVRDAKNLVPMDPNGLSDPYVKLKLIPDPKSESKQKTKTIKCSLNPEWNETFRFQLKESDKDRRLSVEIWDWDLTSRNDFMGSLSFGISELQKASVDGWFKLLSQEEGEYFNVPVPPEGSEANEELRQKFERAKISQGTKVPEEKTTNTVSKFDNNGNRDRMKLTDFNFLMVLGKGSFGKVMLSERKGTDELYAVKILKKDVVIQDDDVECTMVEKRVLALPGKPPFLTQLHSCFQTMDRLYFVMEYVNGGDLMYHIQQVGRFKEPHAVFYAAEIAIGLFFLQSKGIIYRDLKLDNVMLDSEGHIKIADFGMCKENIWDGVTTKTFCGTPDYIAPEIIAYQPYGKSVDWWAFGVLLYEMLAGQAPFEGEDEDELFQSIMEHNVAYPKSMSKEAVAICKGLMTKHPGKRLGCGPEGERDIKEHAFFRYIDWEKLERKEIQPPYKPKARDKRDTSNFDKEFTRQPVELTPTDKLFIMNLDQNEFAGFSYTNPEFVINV

[7] = target: Protein kinase C beta type (Homo sapiens) (UniProt P05771); details: at 1 µM
[8] = target: Protein kinase C eta type (Homo sapiens) (UniProt P24723); details: at 0.1 µM
Sequence of Protein kinase C eta type (Homo sapiens) (P24723 whole entry): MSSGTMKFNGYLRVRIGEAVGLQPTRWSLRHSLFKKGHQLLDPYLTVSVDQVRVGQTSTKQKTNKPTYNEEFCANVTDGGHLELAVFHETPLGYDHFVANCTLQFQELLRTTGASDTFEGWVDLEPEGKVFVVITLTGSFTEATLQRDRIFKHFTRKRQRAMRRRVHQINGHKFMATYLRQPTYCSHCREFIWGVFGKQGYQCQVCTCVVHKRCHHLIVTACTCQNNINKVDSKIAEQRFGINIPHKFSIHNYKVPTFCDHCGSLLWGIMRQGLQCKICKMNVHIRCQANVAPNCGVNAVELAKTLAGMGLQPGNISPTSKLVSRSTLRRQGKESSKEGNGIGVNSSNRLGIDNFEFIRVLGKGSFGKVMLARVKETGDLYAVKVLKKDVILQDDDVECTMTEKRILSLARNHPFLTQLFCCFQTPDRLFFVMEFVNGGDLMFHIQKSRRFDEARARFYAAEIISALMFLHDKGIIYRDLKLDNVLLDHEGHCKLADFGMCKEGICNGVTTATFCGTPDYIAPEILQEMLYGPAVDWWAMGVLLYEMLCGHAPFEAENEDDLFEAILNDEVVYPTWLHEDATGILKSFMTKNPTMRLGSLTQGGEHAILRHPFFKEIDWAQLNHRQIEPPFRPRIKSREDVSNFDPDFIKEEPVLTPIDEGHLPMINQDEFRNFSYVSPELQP

[9] = target: Protein kinase C eta type (Homo sapiens) (UniProt P24723); details: at 1 µM
[10] = target: Protein kinase C gamma type (Homo sapiens) (UniProt P05129); details: at 0.1 µM
[11] = target: Protein kinase C gamma type (Homo sapiens) (UniProt P05129); details: at 1 µM
[12] = target: T2, Protein kinase C iota type (Homo sapiens) (UniProt P41743); details: at 0.1 µM
T2 sequence (whole entry): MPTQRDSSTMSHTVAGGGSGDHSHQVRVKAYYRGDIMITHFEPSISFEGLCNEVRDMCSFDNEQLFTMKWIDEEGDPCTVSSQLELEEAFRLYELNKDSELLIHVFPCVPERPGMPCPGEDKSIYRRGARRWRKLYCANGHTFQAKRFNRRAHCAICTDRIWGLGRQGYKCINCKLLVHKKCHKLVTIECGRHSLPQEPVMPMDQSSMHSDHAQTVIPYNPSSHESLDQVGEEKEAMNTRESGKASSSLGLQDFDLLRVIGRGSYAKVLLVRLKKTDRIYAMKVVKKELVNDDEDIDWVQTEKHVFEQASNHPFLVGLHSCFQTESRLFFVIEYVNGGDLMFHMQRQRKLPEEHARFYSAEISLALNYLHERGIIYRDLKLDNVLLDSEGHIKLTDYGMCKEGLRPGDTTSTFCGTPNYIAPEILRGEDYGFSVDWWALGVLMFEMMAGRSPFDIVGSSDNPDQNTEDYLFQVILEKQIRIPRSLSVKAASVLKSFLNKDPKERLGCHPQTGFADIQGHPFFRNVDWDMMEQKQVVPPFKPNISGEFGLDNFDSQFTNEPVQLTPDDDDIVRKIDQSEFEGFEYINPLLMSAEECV

[13] = target: T2, Protein kinase C iota type (Homo sapiens); details: at 1 µM
[14] = target: Protein kinase C theta type (Homo sapiens) (UniProt Q04759); details: at 0.1 µM
Sequence of Protein kinase C theta type (Homo sapiens) (Q04759 whole entry, looked up): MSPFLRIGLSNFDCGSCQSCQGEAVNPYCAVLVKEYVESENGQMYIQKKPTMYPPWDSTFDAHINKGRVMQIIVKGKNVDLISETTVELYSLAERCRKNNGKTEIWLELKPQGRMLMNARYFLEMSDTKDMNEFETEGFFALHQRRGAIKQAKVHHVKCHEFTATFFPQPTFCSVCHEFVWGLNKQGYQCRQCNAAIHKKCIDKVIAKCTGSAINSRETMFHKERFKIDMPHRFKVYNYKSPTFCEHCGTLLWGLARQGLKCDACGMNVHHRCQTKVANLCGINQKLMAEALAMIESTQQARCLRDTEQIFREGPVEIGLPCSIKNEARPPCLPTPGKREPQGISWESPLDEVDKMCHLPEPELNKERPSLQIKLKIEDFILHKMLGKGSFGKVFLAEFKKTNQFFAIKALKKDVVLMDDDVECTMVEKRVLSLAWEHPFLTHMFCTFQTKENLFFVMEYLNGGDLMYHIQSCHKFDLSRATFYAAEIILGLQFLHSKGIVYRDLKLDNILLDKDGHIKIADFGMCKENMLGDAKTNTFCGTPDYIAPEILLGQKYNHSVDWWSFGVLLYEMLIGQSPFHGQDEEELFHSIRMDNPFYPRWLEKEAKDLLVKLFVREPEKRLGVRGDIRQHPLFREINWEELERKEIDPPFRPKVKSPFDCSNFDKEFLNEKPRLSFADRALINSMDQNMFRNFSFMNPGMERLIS

[15] = target: Protein kinase C theta type (Homo sapiens) (UniProt Q04759); details: at 1 µM
[16] = target: Protein kinase C beta type (Homo sapiens) (UniProt P05771); details: at 0.1 µM; remark: listed apart in the source
[17] = target: Protein kinase C beta type (Homo sapiens) (UniProt P05771); details: at 1 µM; remark: listed apart in the source
[18] = target: T3, Serine/threonine-protein kinase D1 (Homo sapiens) (UniProt Q15139); details: at 0.1 µM
T3 sequence (whole entry): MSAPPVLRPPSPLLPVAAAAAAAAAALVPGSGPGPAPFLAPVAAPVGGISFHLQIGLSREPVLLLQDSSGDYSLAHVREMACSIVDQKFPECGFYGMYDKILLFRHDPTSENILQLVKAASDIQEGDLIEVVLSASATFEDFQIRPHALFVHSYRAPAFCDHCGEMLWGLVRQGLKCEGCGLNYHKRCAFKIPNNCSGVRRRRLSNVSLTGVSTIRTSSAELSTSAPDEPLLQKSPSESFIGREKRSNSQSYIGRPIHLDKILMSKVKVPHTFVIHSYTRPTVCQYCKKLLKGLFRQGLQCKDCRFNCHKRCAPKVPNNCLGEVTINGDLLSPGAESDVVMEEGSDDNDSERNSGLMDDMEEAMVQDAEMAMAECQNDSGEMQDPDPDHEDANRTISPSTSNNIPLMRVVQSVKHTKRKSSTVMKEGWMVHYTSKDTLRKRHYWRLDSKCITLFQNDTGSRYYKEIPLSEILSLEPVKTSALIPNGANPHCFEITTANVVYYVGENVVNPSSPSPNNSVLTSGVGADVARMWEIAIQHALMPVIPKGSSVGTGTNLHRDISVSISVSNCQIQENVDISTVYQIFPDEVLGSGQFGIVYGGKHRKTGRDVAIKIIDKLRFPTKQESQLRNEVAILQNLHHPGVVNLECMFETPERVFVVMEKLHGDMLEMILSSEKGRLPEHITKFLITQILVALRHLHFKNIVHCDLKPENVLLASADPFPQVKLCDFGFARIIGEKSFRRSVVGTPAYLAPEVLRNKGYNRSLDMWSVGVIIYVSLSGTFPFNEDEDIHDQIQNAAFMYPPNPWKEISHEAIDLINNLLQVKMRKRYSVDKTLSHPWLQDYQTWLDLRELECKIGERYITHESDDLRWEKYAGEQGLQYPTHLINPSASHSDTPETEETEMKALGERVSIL

[19] = target: T3, Serine/threonine-protein kinase D1 (Homo sapiens); details: at 1 µM
[20] = target: T4, Serine/threonine-protein kinase D2 (Homo sapiens) (UniProt Q9BZL6); details: at 0.1 µM;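 also: reported percent inhibition values are means, part of the GSK PKIS kinase panel screen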
T4 sequence (whole entry): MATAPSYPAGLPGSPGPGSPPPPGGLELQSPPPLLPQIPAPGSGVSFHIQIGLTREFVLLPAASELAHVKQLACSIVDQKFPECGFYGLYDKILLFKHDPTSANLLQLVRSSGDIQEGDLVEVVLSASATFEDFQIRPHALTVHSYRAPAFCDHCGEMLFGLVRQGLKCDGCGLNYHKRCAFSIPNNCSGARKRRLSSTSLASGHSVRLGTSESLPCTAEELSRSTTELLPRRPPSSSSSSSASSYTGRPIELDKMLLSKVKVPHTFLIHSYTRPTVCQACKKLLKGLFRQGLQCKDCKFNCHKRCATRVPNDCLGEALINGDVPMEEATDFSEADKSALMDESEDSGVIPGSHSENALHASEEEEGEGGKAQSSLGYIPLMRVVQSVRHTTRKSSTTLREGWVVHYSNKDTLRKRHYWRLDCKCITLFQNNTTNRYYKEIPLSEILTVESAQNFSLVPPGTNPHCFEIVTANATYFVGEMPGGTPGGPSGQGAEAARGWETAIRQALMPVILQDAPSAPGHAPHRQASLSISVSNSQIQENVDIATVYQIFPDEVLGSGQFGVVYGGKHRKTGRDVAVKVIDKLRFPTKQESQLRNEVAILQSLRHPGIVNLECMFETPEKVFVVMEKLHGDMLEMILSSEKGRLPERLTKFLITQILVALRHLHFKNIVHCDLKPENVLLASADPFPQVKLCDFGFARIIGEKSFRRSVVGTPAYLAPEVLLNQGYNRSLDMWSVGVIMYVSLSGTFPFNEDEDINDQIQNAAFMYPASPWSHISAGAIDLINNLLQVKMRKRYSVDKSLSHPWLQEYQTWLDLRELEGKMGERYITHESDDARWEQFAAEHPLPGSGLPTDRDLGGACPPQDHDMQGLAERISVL

Row | Structure (SMILES) | inhibition [1] | inhibition [2] | inhibition [3] | inhibition [4] | inhibition [5] | inhibition [6] | inhibition [7] | inhibition [8] | inhibition [9] | inhibition [10] | inhibition [11] | inhibition [12] | inhibition [13] | inhibition [14] | inhibition [15] | inhibition [16] | inhibition [17] | inhibition [18] | inhibition [19] | inhibition [20]
1 | CS(=O)(=O)CCNCc1ccc(-c2ccc3ncnc(Nc4ccc(OCc5ccccc5)c(Br)c4)c3c2)o1 | 2.06% | -1.58% | -1.94% | -3.83% | -2.95% | 0.95% | -0.59% | 5.37% | 5.42% | 0.5% | -0.13% | 2.91% | 2.72% | 2.31% | 2.41% | 0.97% | 1.27% | 0.19% | -0.25% | 0.64%
2 | CCS(=O)(=O)c1ccc(OC)c(Nc2ncc(-c3cccc(-c4ccccc4F)c3)o2)c1 | 9.34% | 0.57% | 1.3% | 1.13% | 1.66% | 0.49% | 0.3% | -1.89% | -1.48% | 0.64% | 0.81% | 1.05% | 3.5% | -0.12% | 2.52% | -0.13% | 1.06% | 1.19% | 1.23% | 1.33%
3 | COc1cc(Nc2ncc3c(C)nc(-c4cccc(Oc5ccccc5)c4)n3n2)cc(OC)c1OC | 3.74% | 0.88% | -0.04% | 0.01% | 0.77% | -0.46% | -0.16% | 4.9% | -1.37% | 0.97% | 2.12% | 0.93% | 1.81% | 0.31% | -0.72% | 0.53% | 0.55% | 1.42% | 2.93% | 1.26%
4 | COc1ccc2cc(-c3c(-c4ccncc4)nc(-c4ccc([S+](C)[O-])cc4C)n3C)ccc2c1 (stereo not given) | 0.48% | 2.01% | 21.8% | 0.33% | 1.35% | 2.04% | 13% | 0.16% | 0.69% | -0.82% | -0.38% | 0.41% | -0.63% | -1.05% | -1.26% | 0.04% | 5.01% | -0.67% | -0.16% | -0.62%
